PubChem BioAssay AID1030 (National Center for Advancing Translational Sciences (NCATS), 2008)
Several values for one entry are separate records, joined by “and”; a condition that tells them apart may be missing. Equal values may be shown once. Screen size: about 220,000 compounds; about 16,000 (7.3%) were called active. Inconclusive results (about 25%) are left out. The call rests on the fitted dose curve; in most records, active means well fitted inhibition curve with a large enough effect (not every such curve was filed as active); inconclusive means small, poorly fitted or top-dose-only effect, or another doubt; inactive means no such curve, though single readings can be large or run the other way. This excerpt belongs to a sample that is enriched for actives.

Target: Aldehyde dehydrogenase 1A1 (Homo sapiens) (UniProt P00352)
Test: qHTS Assay for Inhibitors of Aldehyde Dehydrogenase 1 (ALDH1A1);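 on activity, negative = inhibition: plate controls were no enzyme wells and a reference inhibitor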
Details: Purified ALDH1A1, NADH fluorescence, propionaldehyde substrate; series mostly up to 75.3 µM
Potency means the concentration at half of the fitted maximal effect.

Sequence of Aldehyde dehydrogenase 1A1 (Homo sapiens) (P00352 whole entry, looked up): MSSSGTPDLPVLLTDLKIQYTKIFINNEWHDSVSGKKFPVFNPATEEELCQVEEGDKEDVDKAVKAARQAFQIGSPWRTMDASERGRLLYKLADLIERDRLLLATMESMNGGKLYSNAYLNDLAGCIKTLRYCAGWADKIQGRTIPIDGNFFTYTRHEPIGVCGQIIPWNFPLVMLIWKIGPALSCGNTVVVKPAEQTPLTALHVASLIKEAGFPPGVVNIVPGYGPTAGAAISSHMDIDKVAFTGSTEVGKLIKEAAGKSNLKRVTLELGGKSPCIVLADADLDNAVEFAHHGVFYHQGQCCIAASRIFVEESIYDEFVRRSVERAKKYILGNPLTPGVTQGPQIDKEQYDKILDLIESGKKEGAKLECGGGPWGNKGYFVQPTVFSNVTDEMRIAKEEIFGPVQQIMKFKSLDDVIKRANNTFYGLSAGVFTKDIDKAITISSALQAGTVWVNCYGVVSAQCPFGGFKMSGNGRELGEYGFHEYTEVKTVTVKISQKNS

Potency, active:
Cc1nc([N+](=O)[O-])nn1C12CC3CC(CC(Br)(C3)C1)C2 8.91 µM, CC(=O)c1ccc(S(=O)(=O)Nc2ccc(C(=O)NCC(c3ccccc3)N(C)C)cc2)cc1 (stereo not given) 2.82 µM, CCOC(=O)N1CCN(Cc2nc3c(c(=O)n(C)c(=O)n3C)n2Cc2ccccc2)CC1 0.126 µM, CCOC(=O)c1nn(-c2cccc(C)c2)cc1C(=O)c1ccccc1 5.01 µM, O=C(CN1CCN(c2ccccc2F)CC1)c1ccc2c(c1)OCO2 14.1 µM, Cc1ccc(-n2c(Cc3cccs3)nnc2SCC(=O)OC(C)C)cc1 5.62 µM, CCOC(=O)c1ccc(N2C(=O)CC(N3CC(C)OC(C)C3)C2=O)cc1 (stereo not given) 7.94 µM, CN(C)S(=O)(=O)c1ccc(NC(=O)COC(=O)Cn2[nH]c(=O)c3ccccc3c2=O)cc1 28.2 µM, O=[n+]1c2c(n([O-])c3cc(Br)ccc31)CCC2 31.6 µM, CCC1(CC)Cc2ccccc2-c2nc3ccccc3c(=O)n21 15.8 µM, CCOc1ccc(NCCC(=O)c2ccc3c(c2)OCO3)cc1 0.631 µM, O=C(N/N=C/c1coc2ccccc2c1=O)c1cc2ccccc2o1 10 µM, CCN(CC)c1ccc2c(Nc3ccccc3)c(C=O)c(=O)oc2c1 1.58 µM, CCN(CC)S(=O)(=O)c1ccc(N2CCCC2)c(NS(=O)(=O)c2cccs2)c1 0.282 µM, NNC(=O)COc1ccc(C2SCCS2)cc1 3.98 µM, CCCC(O)(CCC)C(=O)NN(C(=O)CCl)c1cccc(C)c1 39.8 µM, N#Cc1ccccc1-n1c(N)c(C(=O)N2CCCC2)sc1=S 11.2 µM, N#CCC(=O)NC(=O)NCC1CC1 3.98 µM and 1.26 µM, S=c1ccc2ccccc2[nH]1 25.1 µM, O=[N+]([O-])c1ccccc1SNc1ccccn1 20 µM, CCCCCC(=O)NC(=S)NNC(=O)c1ccc([N+](=O)[O-])cc1 14.1 µM, Cc1ccc(SCC(=O)NC(=O)NCc2ccco2)c(C)c1 22.4 µM

Potency, inactive:
N#Cc1cnn2cc(CCN3CCOCC3)c(-c3ccc(F)cc3)nc12, COc1cc(/C=N/NC(=S)Nc2cccnc2)cc(OC)c1O, CC(C)(C)c1cc(P(=O)(c2ccccc2)c2ccccc2)ccc1O, CCCC(=O)C1CCN(Cc2ccccc2)CC1, Cc1cccc(C)c1NC(=O)C1(C)c2cccc[n+]2CC(=O)N1Cc1cccs1 (stereo not given), O=C(CCN1C(=O)/C(=C/c2cccs2)SC1=S)NNC(=O)c1cccc(O)c1, O=C1CSC(c2ccccc2)N1c1nc(-c2ccc(Cl)cc2Cl)cs1 (stereo not given), O=c1oc(-c2ccco2)nc2sc3c(c12)CCCCC3, OCCC1CN(Cc2cccc(OC3CCCC3)c2)CCN1Cc1ccsc1 (stereo not given), CC/C(=N\NC(=S)NC(C)C)c1ccc(OC(F)F)cc1, CCOC(=O)C1=C(C)N=C2c3ccccc3C(=O)C2C1c1ccc(Br)cc1 (stereo not given), Oc1cccc(C2c3[nH]c4ccccc4c3CCN2Cc2cnn(-c3ccccc3)c2)c1 (stereo not given), COc1ccc(N(C(=O)c2cccnc2)S(=O)(=O)c2ccc3c(c2)n(C)c(=O)n3C)cc1, O=C(Cc1cccc2ccccc12)NCCC1=CCCCC1, O=C(O)C1CC=CCC1C(=O)Nc1ccccc1C(=O)N1CCN(c2ccccc2)CC1 (stereo not given), Cc1cc(NC(=O)CSc2nc3cc(Cl)ccc3c(=O)n2Cc2ccco2)no1, COc1ccc(CCNC(=O)c2cc3sccc3n2C)cc1OC, CCc1[nH]nc(C(=O)N2CCCC(CNS(=O)(=O)c3cccs3)C2)c1C (stereo not given), Cc1noc(C)c1-c1nc(CSc2ccc(Cl)cc2)no1, Cc1ccsc1C1C(C#N)=C(N)OC2=C1C(=O)CC(C)C2 (stereo not given), COc1cccc(C(=O)Oc2cc(C)[nH]c(=O)c2[N+](=O)[O-])c1, O=C(CCNS(=O)(=O)c1ccc(Br)s1)NCc1ccccc1Cl, O=C(/C=C/c1cn(-c2ccccc2)nc1-c1ccc2c(c1)OCCO2)NCCCN1CCOCC1, O=C(Nn1c(-c2ccccc2)nc2ccccc2c1=O)c1ccc([N+](=O)[O-])cc1, Cc1ccc(-c2n[nH]c(=S)n2/N=C/c2cc3c(cc2[N+](=O)[O-])OCO3)cc1, O=C(Nc1cccc2cccnc12)c1cccc(N2C(=O)CCC2=O)c1, CCc1ccc(Oc2coc3cc(OC(=O)c4cc5ccccc5oc4=O)ccc3c2=O)cc1, CCOC(=O)CNc1nc(Cl)nc(Nc2ccccc2)n1, O=C(Nc1ccccc1Cl)c1ccc2nsnc2c1, O=[N+]([O-])c1cc(Br)c(O)c(/C=N/Nc2nc3ccccc3s2)c1, CN(C)S(=O)(=O)c1ccc(NC(=O)COC(=O)c2n[nH]c3ccccc23)cc1, CCOc1ccc(N=Cc2c(O)n(-c3cccc(C)n3)c(=O)c3ccccc23)cc1, O=C1NC(=Nc2ccc(Cl)cc2)SC1Cc1cccc(Cl)c1Cl (stereo not given), Cc1ccnc2nc(C(=O)Nc3nnc(-c4ccccc4)o3)nn12, O=C(O)CSCC(=O)Nc1ccc(C(F)(F)F)cc1, CC(=O)N1c2ccccc2N(Cc2ccc([N+](=O)[O-])cc2)C(=O)C1(C)C, Cc1cc(C)c(NC(=O)C[N+](C)(C)CC(O)COc2cccc3ccccc23)c(C)c1 (stereo not given), COc1ccc(C(=S)Nc2ccccc2)cc1, CN1CCN(/N=C/c2ccc(C#N)cc2)CC1, O=C(Nc1n[nH]c(C(F)(F)F)n1)c1cccs1, COc1ccc(C2OCC3(CO2)SC(=O)NC3=O)cc1OC (stereo not given), O=C(NCCc1ccccn1)c1cc(-c2ccc(Cl)cc2)nc2ccccc12, CC1CCCCC1NC(=O)COC(=O)Cc1ccc(Br)cc1 (stereo not given), Cc1oc2cc([N+](=O)[O-])c(O)c([N+](=O)[O-])c2c1C(=O)c1ccc(Br)cc1, CCn1c(O)c(N=NC(=O)c2cccc(S(=O)(=O)N3CCCCC3)c2)c2ccccc21, O=C(COC(=O)c1ccc2c(c1)OCCO2)NCc1ccccc1, O=C(CSc1nnnn1-c1ccc(O)cc1)N1N=C(c2ccc3ccccc3c2)CC1c1ccccc1 (stereo not given), O=C(COC(=O)CNS(=O)(=O)c1ccccc1)NC12CC3CC(CC(C3)C1)C2, CSCCC(NC(=O)c1cc([N+](=O)[O-])cc([N+](=O)[O-])c1)c1nc2ccccc2[nH]1 (stereo not given), COc1ccc2cc(-c3[nH]ncc3CNCCn3nc(C)cc3C)ccc2c1, CCN(CC)S(=O)(=O)c1ccc(N2CCOCC2)c(C(=O)O)c1, CSCCC(NC(=O)c1ccc(=O)n(C)n1)c1nc2ccccc2[nH]1 (stereo not given), CCN(CC)c1ccc2cc(C(N)=O)/c(=N\NC(=O)c3ccncc3)oc2c1, O=C1COc2ccc(C(=O)COC(=O)c3cccnc3Cl)cc2N1, CCOC(=O)Cc1csc(NC(=O)CSc2nnc(-c3cccnc3)n2Cc2ccco2)n1, O=C(Nc1ccccc1C(F)(F)F)N1CCCC1c1cccnc1 (stereo not given), Cc1cc(Cl)ccc1NC(=S)NCCCN1CCCC1=O, COc1ccc(-c2cc(C(=O)NCc3ccco3)no2)cc1OC, CCOc1ccc(-n2cnnn2)cc1S(=O)(=O)N1CCC(C)CC1C (stereo not given), CCCCn1c(SCC(=O)NCCc2ccc(OC)c(OC)c2)nc2c1c(=O)n(C)c(=O)n2C, O=c1[nH]c2c(c(=O)n1Cc1ccccc1)CCC2, O=C(NCc1ccccc1Cl)C1CCCO1 (stereo not given), CCOC(=O)C(NC(C)=O)C(=O)Nc1ccc(OC)cc1 (stereo not given), CN1CCN(C(=O)/C(=C\c2ccc3c(c2)OCO3)NC(=O)c2cccs2)CC1, CC(=O)Nc1cccc(C(=O)Nc2nc(C)cs2)c1, CCOc1ccc(-c2n[nH]c(C)c2-c2ccccn2)c(O)c1, Cc1ccc(-c2cccc([C@H]3[C@@H]4C=CC[C@@H](C)[C@@H]4C(=O)N3Cc3ccccc3)c2)cc1, O=S(=O)(c1cccc(C(F)(F)F)c1)N1CCN(c2cnccn2)CC1, O=C1CCC(CCC(=O)N2CCCC(C(=O)c3ccc(Cl)cc3)C2)=NN1 (stereo not given), COc1ccc(C(=O)Nc2ccc(-n3nncc3C(C)(C)C)cc2)cc1, O=C(c1snnc1-c1ccccc1)N1CCOCC1, CSCCC(=O)N1CCCC(CNC(=O)c2ccccc2Cl)C1 (stereo not given), CCSC1=NCCN1S(=O)(=O)c1ccc(F)cc1, CN(C)/N=C/c1cc(Cl)cc([N+](=O)[O-])c1O, CCOc1cc(C(=O)OCC(=O)Nc2cccc(C)c2)ccc1OCC(=O)N1CCOCC1, CCN(CC)CC1(O)CCN(C(=O)c2ccc(Cl)c(Cl)c2)CC1, O=C(Nc1ccc(Cl)cc1)Nc1ccc(Oc2cccnc2)nc1, Cc1cc(C(=O)NNS(=O)(=O)c2ccccc2C(F)(F)F)nn1C(C)(C)C, CCCC(=O)Nc1nc2ccc(NC(=O)c3c(F)c(F)c(OC)c(F)c3F)cc2s1, O=C(Cn1ncc(N2CCCC2)c(Br)c1=O)c1ccc(Cl)cc1, CCCCN(CC)CCCNC(=O)c1ccc(CSc2nc3ccncc3[nH]2)cc1, COC(=O)C1=C(C)N(c2ccc(C)cc2)/C(=C/c2ccc(O)cc2)C1=O, C=C(C)CNC(=S)Nc1ccc(S(=O)(=O)Nc2cnc3ccccc3n2)cc1, CNc1nc(Nc2ccc(C)c(Cl)c2)nc(N)c1[N+](=O)[O-], CCN(CC(=O)NCc1cccs1)S(=O)(=O)c1ccc(NC(C)=O)cc1, CCC(C)NC(=O)c1ccccc1NC(=O)c1ccccc1N(C)S(C)(=O)=O (stereo not given)

activity, negative = inhibition, inactive:
COC(=O)C1=C(C(=O)OC)[C@@H]2N(Cc3ccccc3)c3ccccc3[C@@]23C[C@@H](C(=O)OC)N(S(=O)(=O)c2ccc(C(F)(F)F)cc2)C3=N1 3.2% [at 13.5 µM], COC(=O)C1=C(C(=O)OC)[C@@H]2N(C)c3ccccc3[C@@]23C[C@@H](C(=O)OC)N(S(=O)(=O)c2cccs2)C3=N1 0.268% [at 13.5 µM]
